Source: publication PMC7862700, “An all-to-all approach to the identification of sequence-specific readers for epigenetic DNA modifications on cytosine”

Columns and labels:
Assay in all cases: DAPPL (digital affinity profiling via proximity ligation, sequencing); 10 mM Tris-HCl pH 7.5, 50 mM NaCl, 1 mM DTT, 4% glycerol, room temperature, 30 min; GST-TFs on glutathione beads, 16-mer random dsDNA library, 0.1% formaldehyde crosslink after washing; high values mean tight binding
Conditions in all cases: protein: recombinant; tags: N-terminal GST; dsDNA, one strand shown
FLI1 = target: T1, FLI1 (Homo sapiens, UniProt Q01543 1-452)
T1 sequence: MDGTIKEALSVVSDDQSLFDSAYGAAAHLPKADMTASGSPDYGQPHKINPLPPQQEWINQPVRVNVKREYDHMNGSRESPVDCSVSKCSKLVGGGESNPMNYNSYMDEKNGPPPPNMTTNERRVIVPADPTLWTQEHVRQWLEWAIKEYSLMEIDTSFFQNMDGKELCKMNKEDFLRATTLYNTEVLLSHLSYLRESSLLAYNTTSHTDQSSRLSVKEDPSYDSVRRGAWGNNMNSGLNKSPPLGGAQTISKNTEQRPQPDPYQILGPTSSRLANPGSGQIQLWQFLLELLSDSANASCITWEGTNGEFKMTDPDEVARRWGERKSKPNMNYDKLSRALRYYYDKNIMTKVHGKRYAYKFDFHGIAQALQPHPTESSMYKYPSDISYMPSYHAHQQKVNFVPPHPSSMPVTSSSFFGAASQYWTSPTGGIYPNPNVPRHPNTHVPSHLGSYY
Procedure, shortened: (§1)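 Pools were built from human transcription factors expressed in yeast as GST fusions, captured on glutathione beads and DNA-barcoded, along with a tag-only sample. Incubation with 200 nmole of a 16-mer random double-stranded DNA library lasted 30 min at room temperature in Tris/NaCl/DTT/glycerol buffer, and was followed by washing, 0.1% formaldehyde crosslinking, proximity ligation, PCR amplification and Illumina NextSeq500 sequencing. Binding signal is the quotient of each hexamer's read frequency for a factor and its frequency for the tag-only sample.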

ELK1 = target: T2, ELK1 (Homo sapiens, UniProt P19419 1-428)
T2 sequence: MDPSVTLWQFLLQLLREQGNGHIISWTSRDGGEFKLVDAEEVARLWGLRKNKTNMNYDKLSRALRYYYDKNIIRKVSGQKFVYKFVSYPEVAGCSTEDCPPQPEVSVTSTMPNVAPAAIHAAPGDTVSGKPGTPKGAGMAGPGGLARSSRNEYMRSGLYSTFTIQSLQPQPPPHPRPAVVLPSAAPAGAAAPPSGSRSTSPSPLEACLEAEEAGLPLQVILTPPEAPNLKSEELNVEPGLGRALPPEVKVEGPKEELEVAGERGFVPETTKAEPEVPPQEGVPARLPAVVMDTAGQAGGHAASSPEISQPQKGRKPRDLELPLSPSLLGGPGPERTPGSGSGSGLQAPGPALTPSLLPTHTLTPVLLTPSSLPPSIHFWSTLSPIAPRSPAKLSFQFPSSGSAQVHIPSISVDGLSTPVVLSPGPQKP
Procedure, shortened: as §1

GABPA = target: T3, GABPA (Homo sapiens, UniProt Q06546 1-454)
T3 sequence: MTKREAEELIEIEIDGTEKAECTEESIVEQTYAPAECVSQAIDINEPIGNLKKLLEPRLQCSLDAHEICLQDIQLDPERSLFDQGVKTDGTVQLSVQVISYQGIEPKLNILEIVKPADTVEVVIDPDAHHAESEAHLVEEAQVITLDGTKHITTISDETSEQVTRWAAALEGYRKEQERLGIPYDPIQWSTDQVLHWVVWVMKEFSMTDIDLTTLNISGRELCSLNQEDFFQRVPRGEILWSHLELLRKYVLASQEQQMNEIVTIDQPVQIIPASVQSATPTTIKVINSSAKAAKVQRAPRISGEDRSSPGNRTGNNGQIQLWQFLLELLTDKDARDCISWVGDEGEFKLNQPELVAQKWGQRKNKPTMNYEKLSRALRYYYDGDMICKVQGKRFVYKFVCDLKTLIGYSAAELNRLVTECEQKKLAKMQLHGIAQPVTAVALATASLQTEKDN
Procedure, shortened: as §1

ERG = target: T4, ERG (Homo sapiens, UniProt P11308 1-479)
T4 sequence: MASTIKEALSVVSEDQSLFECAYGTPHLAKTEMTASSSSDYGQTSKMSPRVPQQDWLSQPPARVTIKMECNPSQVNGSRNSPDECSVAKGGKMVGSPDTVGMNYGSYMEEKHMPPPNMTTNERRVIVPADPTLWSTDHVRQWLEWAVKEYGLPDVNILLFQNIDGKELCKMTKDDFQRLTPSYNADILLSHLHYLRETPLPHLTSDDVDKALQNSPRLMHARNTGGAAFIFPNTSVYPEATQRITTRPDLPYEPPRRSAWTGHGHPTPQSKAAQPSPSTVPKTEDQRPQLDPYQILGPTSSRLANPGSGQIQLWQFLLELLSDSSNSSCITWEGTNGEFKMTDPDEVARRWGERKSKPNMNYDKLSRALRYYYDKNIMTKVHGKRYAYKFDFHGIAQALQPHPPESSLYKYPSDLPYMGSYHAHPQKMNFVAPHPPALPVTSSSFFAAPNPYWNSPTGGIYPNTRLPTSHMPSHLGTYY
Procedure, shortened: as §1

ELF1 = ELF1 (Homo sapiens, UniProt P32519 1-619)
Sequence of ELF1 (P32519 whole entry): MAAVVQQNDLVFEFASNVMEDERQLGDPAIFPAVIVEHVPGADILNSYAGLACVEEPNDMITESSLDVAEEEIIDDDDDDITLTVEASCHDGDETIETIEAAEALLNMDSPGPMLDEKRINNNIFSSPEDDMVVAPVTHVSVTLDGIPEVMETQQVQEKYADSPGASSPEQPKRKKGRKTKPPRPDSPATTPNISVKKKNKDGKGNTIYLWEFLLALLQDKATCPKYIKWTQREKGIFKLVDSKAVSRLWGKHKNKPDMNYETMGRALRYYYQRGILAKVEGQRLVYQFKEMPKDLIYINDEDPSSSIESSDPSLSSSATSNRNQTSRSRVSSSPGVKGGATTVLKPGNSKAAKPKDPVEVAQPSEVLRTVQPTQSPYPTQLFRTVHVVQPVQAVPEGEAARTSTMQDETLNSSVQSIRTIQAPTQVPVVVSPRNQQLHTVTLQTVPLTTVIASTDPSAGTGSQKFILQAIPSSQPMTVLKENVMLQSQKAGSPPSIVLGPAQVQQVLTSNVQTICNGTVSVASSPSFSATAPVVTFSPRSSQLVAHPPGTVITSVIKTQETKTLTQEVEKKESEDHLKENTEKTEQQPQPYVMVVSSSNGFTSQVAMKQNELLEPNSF
Procedure, shortened: as §1

EHF = target: T5, EHF (Homo sapiens, UniProt Q9NZC4 1-300)
T5 sequence: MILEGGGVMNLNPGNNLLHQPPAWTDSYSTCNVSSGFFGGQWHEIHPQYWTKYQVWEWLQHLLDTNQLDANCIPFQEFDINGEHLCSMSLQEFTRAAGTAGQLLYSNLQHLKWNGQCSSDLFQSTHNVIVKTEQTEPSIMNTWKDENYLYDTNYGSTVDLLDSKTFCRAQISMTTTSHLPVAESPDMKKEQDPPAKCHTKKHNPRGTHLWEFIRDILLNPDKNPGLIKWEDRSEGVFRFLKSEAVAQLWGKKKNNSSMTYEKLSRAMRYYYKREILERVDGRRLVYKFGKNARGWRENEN
Procedure, shortened: as §1

SPI1 = SPI1 (Homo sapiens, UniProt P17947 1-270)
Procedure, shortened: as §1

SPIB = SPIB (Homo sapiens, UniProt Q01892 1-262)
Sequence of SPIB (Q01892 whole entry): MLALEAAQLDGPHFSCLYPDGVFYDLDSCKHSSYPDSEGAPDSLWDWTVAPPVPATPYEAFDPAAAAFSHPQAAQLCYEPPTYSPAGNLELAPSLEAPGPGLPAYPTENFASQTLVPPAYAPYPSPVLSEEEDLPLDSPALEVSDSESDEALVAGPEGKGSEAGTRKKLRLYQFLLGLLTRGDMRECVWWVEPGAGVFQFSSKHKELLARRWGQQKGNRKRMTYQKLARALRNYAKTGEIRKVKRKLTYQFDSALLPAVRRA
Procedure, shortened: as §1

FEV = target: T6, FEV (Homo sapiens, UniProt Q99581 1-238)
T6 sequence: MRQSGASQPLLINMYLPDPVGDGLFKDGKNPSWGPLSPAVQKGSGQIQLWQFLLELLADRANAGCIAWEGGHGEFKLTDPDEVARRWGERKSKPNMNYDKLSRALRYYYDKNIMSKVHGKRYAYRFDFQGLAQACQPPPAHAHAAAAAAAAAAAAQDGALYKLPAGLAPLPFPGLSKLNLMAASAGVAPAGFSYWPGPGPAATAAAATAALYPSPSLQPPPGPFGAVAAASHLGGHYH
Procedure, shortened: as §1

ETV5 = ETV5 (Homo sapiens, UniProt P41161 1-510)
Sequence of ETV5 (P41161 whole entry): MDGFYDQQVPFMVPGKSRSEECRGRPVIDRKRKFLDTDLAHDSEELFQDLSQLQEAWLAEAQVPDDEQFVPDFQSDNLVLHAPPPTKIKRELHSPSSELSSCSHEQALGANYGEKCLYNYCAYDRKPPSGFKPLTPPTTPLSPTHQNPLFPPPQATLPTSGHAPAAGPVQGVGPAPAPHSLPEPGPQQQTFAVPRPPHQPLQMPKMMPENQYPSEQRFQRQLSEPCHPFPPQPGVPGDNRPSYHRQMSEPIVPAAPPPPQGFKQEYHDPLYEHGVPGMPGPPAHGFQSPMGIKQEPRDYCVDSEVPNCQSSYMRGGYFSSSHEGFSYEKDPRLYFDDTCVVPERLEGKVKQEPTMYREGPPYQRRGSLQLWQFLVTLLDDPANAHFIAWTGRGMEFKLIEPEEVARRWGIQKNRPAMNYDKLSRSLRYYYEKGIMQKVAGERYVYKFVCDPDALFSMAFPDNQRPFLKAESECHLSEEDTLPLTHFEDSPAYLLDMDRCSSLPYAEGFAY
Procedure, shortened: as §1

ACGATG
binding signal (FLI1): 1.24 fold enrichment (6-mer frequency, TF over GST control) | binding signal (ELK1): 1.06 fold enrichment (6-mer frequency, TF over GST control) | binding signal (GABPA): 1.17 fold enrichment (6-mer frequency, TF over GST control) | binding signal (ERG): 1.13 fold enrichment (6-mer frequency, TF over GST control) | binding signal (ELF1): 1.06 fold enrichment (6-mer frequency, TF over GST control) | binding signal (EHF): 1.16 fold enrichment (6-mer frequency, TF over GST control) | binding signal (SPI1): 1.17 fold enrichment (6-mer frequency, TF over GST control) | binding signal (SPIB): 1.18 fold enrichment (6-mer frequency, TF over GST control) | binding signal (FEV): 1.05 fold enrichment (6-mer frequency, TF over GST control) | binding signal (ETV5): 1.12 fold enrichment (6-mer frequency, TF over GST control)
